Assay results reported in PubChem BioAssay.
For some of these results: Entries with a potency or affinity are not part of this list. Active and inactive are the calls of the source.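 The calls were made as follows, unless noted: active = primary screen active and over 50% activation in each of two duplicate runs; inactive = the rest.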

How the values were obtained:
[1] = system: TRPC4 beta (transient receptor potential cation channel C4), mouse; test: TRPC4 cation channel opening, retest – cell-based, Fluo4 calcium, HEK293 TRPC4beta/mu-opioid, duplicates, 10 µM, confirmation (AID 2426;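 active = fluorescence ratio normalized to control raised more than 50% in primary screen plus both repeat runs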); settings: Fluo4 calcium fluorescence, at 10 µM; stronger effect = higher value
[2] = system: transient receptor potential cation channel C4 beta (TRPC4), mouse; test: TRPC4 cation channel opening, second retest – cell-based, second round, Fluo4, HEK293 TRPC4beta/mu-opioid, 1 µM, confirmation (AID 2461); settings: Fluo4 calcium fluorescence, at 1 µM; stronger effect = higher value
[3] = system: TRPC4 (transient receptor potential cation channel C4 beta), mouse; test: potentiation of DAMGO EC20 TRPC4 response – cell-based, second round, Fluo-4, HEK293 TRPC4beta/mu-opioid, 1 µM, confirmation (AID 2554;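 active = primary screen hit whose fluorescence ratio, in both repeats, exceeds the weak agonist control mean by 3 SD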); settings: DAMGO EC20, Fluo-4 calcium flux, at 1 µM; stronger effect = higher value
[4] = system: TRPC4 beta (transient receptor potential cation channel C4), mouse; test: potentiation of DAMGO EC20 TRPC4 response – cell-based, Fluo-4, HEK293 TRPC4beta/mu-opioid, confirmation (AID 2555;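 active = primary screen hit whose calcium fluorescence ratio, in both repeats, exceeds the weak agonist control mean by 3 SD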); settings: DAMGO EC20, Fluo-4 calcium flux, at 10 µM; stronger effect = higher value
[5] = target: Short transient receptor potential channel 4 (Mus musculus) (UniProt Q9QUQ5); test: blockers of DAMGO-evoked TRPC4 calcium flux – cell-based, Fluo4, HEK293 TRPC4beta/mu-opioid, confirmation (AID 2636;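 active = calcium signal cut by more than 3 SD below the full-agonist control yet still positive, in both repeats and the earlier primary screen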); settings: at 10 µM; stronger effect = higher value
Chain of Short transient receptor potential channel 4 (Mus musculus) (Q9QUQ5 whole entry, looked up): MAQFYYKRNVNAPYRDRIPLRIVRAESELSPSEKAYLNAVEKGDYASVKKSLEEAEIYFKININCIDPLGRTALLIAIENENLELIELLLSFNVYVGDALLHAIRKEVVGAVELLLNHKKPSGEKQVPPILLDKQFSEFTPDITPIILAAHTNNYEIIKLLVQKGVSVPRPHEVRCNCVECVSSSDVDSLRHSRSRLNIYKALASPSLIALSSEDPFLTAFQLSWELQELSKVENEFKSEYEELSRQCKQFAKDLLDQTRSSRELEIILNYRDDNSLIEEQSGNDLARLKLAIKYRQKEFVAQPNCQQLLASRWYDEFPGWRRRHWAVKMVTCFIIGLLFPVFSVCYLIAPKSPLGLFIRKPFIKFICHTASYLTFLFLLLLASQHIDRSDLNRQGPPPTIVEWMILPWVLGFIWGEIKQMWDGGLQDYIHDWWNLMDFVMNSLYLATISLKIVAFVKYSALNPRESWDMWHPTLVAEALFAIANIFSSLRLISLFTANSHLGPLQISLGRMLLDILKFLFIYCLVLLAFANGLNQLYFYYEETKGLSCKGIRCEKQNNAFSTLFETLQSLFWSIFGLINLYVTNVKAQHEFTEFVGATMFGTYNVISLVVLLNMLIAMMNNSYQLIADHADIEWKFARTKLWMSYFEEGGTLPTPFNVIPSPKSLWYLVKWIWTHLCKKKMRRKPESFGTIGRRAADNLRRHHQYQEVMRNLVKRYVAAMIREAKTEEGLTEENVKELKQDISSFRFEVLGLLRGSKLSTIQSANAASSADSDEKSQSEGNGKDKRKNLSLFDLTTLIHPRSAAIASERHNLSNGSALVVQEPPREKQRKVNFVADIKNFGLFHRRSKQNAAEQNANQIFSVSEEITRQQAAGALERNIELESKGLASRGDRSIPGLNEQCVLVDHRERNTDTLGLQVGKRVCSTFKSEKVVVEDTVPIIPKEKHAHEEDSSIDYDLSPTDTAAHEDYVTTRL

[6] = target: Short transient receptor potential channel 4 (Mus musculus) (UniProt Q9QUQ5); test: blockers of DAMGO-evoked TRPC4 calcium flux – cell-based, second round, Fluo4, HEK293 TRPC4beta/mu-opioid, 1 µM, confirmation (AID 2637;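 active = calcium signal ratio cut to more than 3 SD under the fully stimulated control mean yet still positive, in both repeats and the primary screen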;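 as to inhibition: percent of integrated ratio relative to wells lacking test compound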); settings: at 1 µM; stronger effect = higher value
[7] = target: Short transient receptor potential channel 4 (Mus musculus) (UniProt Q9QUQ5); test: calcium entry via TRPC4 opening agents – cell-based, HEK293 TRPC4/mu-opioid, Fluo-4 calcium, dose response (AID 434937;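 active = primary screen activator hit with a dose response curve and TRPC4 channel activation at any tested dose; inactive = no activation, no dose response, or not a primary hit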)
[8] = target: Short transient receptor potential channel 4 (Mus musculus) (UniProt Q9QUQ5); test: potentiation of DAMGO-evoked TRPC4 calcium signal – cell-based, HEK293 TRPC4/mu-opioid, Fluo-4 calcium, EC20 DAMGO, dose response (AID 434941;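 active = earlier screen potentiator hit that boosts the TRPC4 ion channel at some dose, with a dose response; inactive = no potentiation, no dose response, or not a prior hit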;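 also: calcium entry triggered by an EC20 dose of DAMGO at the co-expressed mu-opioid receptor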)
[9] = target: Short transient receptor potential channel 4 (Mus musculus) (UniProt Q9QUQ5); test: block of DAMGO-driven TRPC4 calcium entry – cell-based, HEK293 TRPC4/mu-opioid, Fluo-4 calcium, dose response (AID 434942;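 active = primary screen inhibitor hit that blocks the TRPC4 channel at some tested dose, yielding a dose curve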)
[10] = target: Short transient receptor potential channel 6 (Mus musculus) (UniProt Q61143); test: TRPC6 blockade by TRPC4 inhibitor hits – cell-based, HEK293, membrane potential dye, duplicate, selectivity assay for TRPC4 inhibitor project, confirmation (AID 434948;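 active = active in primary screen and both duplicates, each dropping signal beyond three positive-control SD with fluorescence still positive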); settings: HEK293 TRPC6, membrane potential dye fluorescence, at 10 µM, stimulated with maximal-effect acetylcholine; stronger effect = higher value
Chain of Short transient receptor potential channel 6 (Mus musculus) (Q61143 whole entry, looked up): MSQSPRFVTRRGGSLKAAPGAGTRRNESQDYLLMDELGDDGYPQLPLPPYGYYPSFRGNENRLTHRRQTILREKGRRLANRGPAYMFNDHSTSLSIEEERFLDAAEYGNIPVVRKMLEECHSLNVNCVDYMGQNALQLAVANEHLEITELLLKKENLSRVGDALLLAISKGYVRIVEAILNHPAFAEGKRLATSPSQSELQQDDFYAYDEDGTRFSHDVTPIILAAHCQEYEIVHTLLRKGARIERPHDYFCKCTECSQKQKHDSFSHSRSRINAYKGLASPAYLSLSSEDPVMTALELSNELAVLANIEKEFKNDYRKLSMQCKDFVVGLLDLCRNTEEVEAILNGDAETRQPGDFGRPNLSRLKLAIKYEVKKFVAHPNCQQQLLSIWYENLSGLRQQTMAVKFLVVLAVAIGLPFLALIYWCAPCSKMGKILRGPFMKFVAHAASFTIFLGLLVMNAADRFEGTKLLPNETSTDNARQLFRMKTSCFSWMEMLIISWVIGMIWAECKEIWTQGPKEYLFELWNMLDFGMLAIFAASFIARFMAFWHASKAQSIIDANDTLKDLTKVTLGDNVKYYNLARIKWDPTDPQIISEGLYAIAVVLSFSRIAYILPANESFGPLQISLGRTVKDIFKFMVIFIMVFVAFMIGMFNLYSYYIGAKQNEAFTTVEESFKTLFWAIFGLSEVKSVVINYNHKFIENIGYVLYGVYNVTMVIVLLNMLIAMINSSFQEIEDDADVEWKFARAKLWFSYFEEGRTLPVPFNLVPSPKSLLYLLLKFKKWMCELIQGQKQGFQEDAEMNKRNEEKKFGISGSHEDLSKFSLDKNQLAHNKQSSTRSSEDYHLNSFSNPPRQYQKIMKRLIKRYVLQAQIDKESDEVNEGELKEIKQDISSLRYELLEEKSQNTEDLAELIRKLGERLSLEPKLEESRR

[11] = target: Short transient receptor potential channel 6 (Mus musculus) (UniProt Q61143); test: TRPC6 opening by TRPC4 activator hits – cell-based, HEK293, membrane potential dye, duplicate, selectivity assay for TRPC4 activator project, confirmation (AID 434950;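 active = membrane potential signal rise above negative control mean plus 3 SD in both duplicates, also active in the earlier TRPC4 screen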;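 as to activation: 0% = buffer only wells and 100% = acetylcholine maximal-effect wells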); settings: HEK293 TRPC6, membrane potential fluorescence, at 10 µM; activation: stronger effect = higher value; outcome: activation
[12] = target: Short transient receptor potential channel 6 (Mus musculus) (UniProt Q61143); test: positive modulators of mouse TRPC6 channel – HEK293 cells, membrane potential dye, duplicate, selectivity assay for TRPC4 potentiator project, confirmation (AID 434952;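 active = compound raising the membrane signal above positive-control mean plus 3 SD in both repeats, and a primary screen hit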); settings: HEK293 TRPC6, membrane potential dye fluorescence, at 10 µM, maximal acetylcholine added after compound; stronger effect = higher value
[13] = target: Short transient receptor potential channel 4 (Mus musculus) (UniProt Q9QUQ5); test: calcium flux activators in TRPC4/5HT1a cells, counter-screen for TRPC4 activator project, cell-based, second counter screen, HEK293 TRPC4/5HT1a, Fluo-4 (AID 434977;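 active = calcium signal rise above buffer-control mean plus 5 SD in both duplicates, and also a hit in the primary screen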); settings: Fluo-4 calcium flux, at 10 µM; stronger effect = higher value
[14] = serotonin-gated TRPC4 signal block – cell-based, second counter screen, HEK293 TRPC4/5HT1a, Fluo-4, counter-screen for TRPC4 inhibitor project, confirmation (AID 434978;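 active = primary screen active whose calcium signal fell more than 3 SD beyond the full-serotonin control mean in both duplicate plates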;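 as to outcome: serotonin given first at submaximal then at maximal dose after compound preincubation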); settings: Fluo-4 calcium flux, at 10 µM, serotonin added to trigger calcium flux; stronger effect = higher value
[15] = system: TRPC4 (mouse), co-expressed with 5HT1a in HEK293; test: enhancement of serotonin-evoked TRPC4 response – cell-based, second counter screen, HEK293 TRPC4/5HT1a, Fluo-4, counter-screen for TRPC4 potentiator project, confirmation (AID 434979;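 active = signal rise over 3 SD above mean of control wells given weak agonist, in both repeats and first screen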); settings: Fluo-4 calcium flux, at 10 µM, serotonin added at its EC20 dose; stronger effect = higher value
[16] = nonspecific calcium rise without TRPC4 – cell-based, HEK293 mu-opioid receptor line, counter-screen for TRPC4 activator project, confirmation (AID 449723;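 active = hit in primary screen, with calcium signal over 5 SD above buffer well mean in both duplicates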;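 also: counter screen cells carry the mu-opioid receptor alone and lack TRPC4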); settings: HEK293 mu-opioid cells, Fluo-4 calcium fluorescence, at 10 µM; stronger effect = higher value
[17] = nonspecific potentiation of DAMGO calcium response – cell-based, HEK293 mu-opioid receptor line, counter-screen for TRPC4 allosteric potentiator project, confirmation (AID 449724;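 active = calcium signal rise more than 3 SD above the low-dose agonist control mean, in both duplicate plates and the primary screen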); settings: HEK293 mu-opioid receptor cells, Fluo-4 calcium flux, at 10 µM, compound added before EC20 DAMGO stimulus; stronger effect = higher value

Cc1ccc(/C=N/NC(=O)CSc2nc3ccccc3n2Cc2ccccc2)o1
inactive: outcome [1] | outcome [2] | outcome [3] | outcome [4] | outcome [5] | outcome [6] | outcome [7] | outcome [8] | outcome [9] | outcome [10] | outcome [11] | outcome [12] | outcome [13] | outcome [14] | outcome [15] | outcome [16] | outcome [17]

O=C(O)c1ccc(NC(=O)c2cn(-c3ccccc3)nc2-c2ccc(Br)cc2)cc1
inactive: outcome [1] | outcome [2] | outcome [3] | outcome [4] | outcome [5] | outcome [6] | outcome [7] | outcome [8] | outcome [9] | outcome [10] | outcome [11] | outcome [12] | outcome [13] | outcome [14] | outcome [15] | outcome [16] | outcome [17]

Cc1cc(Nc2ccc3c(c2)OCCO3)c2cc(Cl)ccc2n1
inactive: outcome [1] | outcome [2] | outcome [3] | outcome [4] | outcome [5] | outcome [6] | outcome [7] | outcome [8] | outcome [9] | outcome [10] | outcome [11] | outcome [12] | outcome [13] | outcome [14] | outcome [15] | outcome [16] | outcome [17]

COc1ccccc1OCC(=O)Nc1ccc(Cl)cc1
inactive: outcome [1] | outcome [2] | outcome [3] | outcome [4] | outcome [7] | outcome [8] | outcome [9] | outcome [10] | outcome [11] | outcome [12] | outcome [13] | outcome [14] | outcome [15] | outcome [16] | outcome [17]
active: inhibition [5] 52% | inhibition [6] 41%

Cc1ccc(S(=O)(=O)N2CCC(C(=O)OCC(=O)N(C)CC(=O)Nc3ccc(F)cc3)CC2)cc1C
inactive: outcome [1] | outcome [2] | outcome [3] | outcome [4] | outcome [5] | outcome [6] | outcome [7] | outcome [8] | outcome [9] | outcome [10] | outcome [11] | outcome [12] | outcome [13] | outcome [14] | outcome [15] | outcome [16] | outcome [17]

CCCCN1CCc2c1nc1ccc(Br)cc1c2N
inactive: outcome [1] | outcome [2] | outcome [3] | outcome [4] | outcome [5] | outcome [6] | outcome [7] | outcome [8] | outcome [9] | outcome [10] | outcome [11] | outcome [12] | outcome [13] | outcome [14] | outcome [15] | outcome [16] | outcome [17]

Cc1ccc(C(=O)Nc2ccccc2C(=O)N2CC3(C)CC2CC(C)(C)C3)cc1 (stereo not drawn)
inactive: outcome [1] | outcome [2] | outcome [3] | outcome [4] | outcome [5] | outcome [6] | outcome [7] | outcome [8] | outcome [9] | outcome [10] | outcome [11] | outcome [12] | outcome [13] | outcome [14] | outcome [15] | outcome [16] | outcome [17]

CC(C)c1ccc(OCc2ccc(C(=O)N3CCCC3)o2)cc1
active: potentiation [4] 39%
inactive: outcome [1] | outcome [2] | outcome [3] | outcome [5] | outcome [6] | outcome [7] | outcome [8] | outcome [9] | outcome [10] | outcome [11] | outcome [12] | outcome [13] | outcome [14] | outcome [15] | outcome [16] | outcome [17]

CCN(C(=O)c1cnc(NC(C)C)cc1C(F)(F)F)c1ccc(Cl)cc1Cl
inactive: outcome [1] | outcome [2] | outcome [3] | outcome [4] | outcome [6] | outcome [7] | outcome [8] | outcome [9] | outcome [10] | outcome [11] | outcome [12] | outcome [13] | outcome [15] | outcome [16] | outcome [17]
active: inhibition [5] 91% | inhibition [14] 44.8%

Cc1[nH]n2c(=O)c3c(nc2c1-c1ccccc1)CCC3
inactive: outcome [1] | outcome [2] | outcome [3] | outcome [4] | outcome [6] | outcome [7] | outcome [8] | outcome [9] | outcome [10] | outcome [11] | outcome [12] | outcome [13] | outcome [14] | outcome [15] | outcome [16] | outcome [17]
active: inhibition [5] 76%

C=CCNC(=S)N1CCN(CCN=Cc2c(C)[nH]n(-c3ccc([N+](=O)[O-])cc3)c2=O)CC1
inactive: outcome [1] | outcome [2] | outcome [3] | outcome [4] | outcome [5] | outcome [6] | outcome [7] | outcome [8] | outcome [9] | outcome [10] | outcome [11] | outcome [12] | outcome [13] | outcome [14] | outcome [15] | outcome [16] | outcome [17]

CCCn1c(=O)c2sccc2n2c(CCCC(=O)NC3CCN(Cc4ccccc4)CC3)nnc12
active: potentiation [4] 7% | potentiation [15] 7.99%
inactive: outcome [1] | outcome [2] | outcome [3] | outcome [5] | outcome [6] | outcome [7] | outcome [8] | outcome [9] | outcome [10] | outcome [11] | outcome [12] | outcome [13] | outcome [14] | outcome [16] | outcome [17]

CCN1CCN(c2ccc(S(=O)(=O)N3CCCCC3)cc2NC(=O)c2cccc(C(F)(F)F)c2)CC1
inactive: outcome [1] | outcome [2] | outcome [3] | outcome [5] | outcome [6] | outcome [7] | outcome [8] | outcome [9] | outcome [10] | outcome [11] | outcome [12] | outcome [13] | outcome [14] | outcome [16] | outcome [17]
active: potentiation [4] 21% | potentiation [15] 21.1%

Cc1ccc(C2(CCNC(C)c3cccs3)CCOC(C(C)C)C2)cc1 (stereo not drawn)
active: activation [11] 69%
inactive: outcome [1] | outcome [2] | outcome [3] | outcome [4] | outcome [5] | outcome [6] | outcome [7] | outcome [8] | outcome [9] | outcome [10] | outcome [12] | outcome [13] | outcome [14] | outcome [15] | outcome [16] | outcome [17]
